Source: PubChem BioAssay (EPA / NIEHS)
Calls of active or inactive are those of the source. How the source made its calls: active means hit-call score of the fitted dose curve at least 0.9, where 1 is the maximum; inactive means score below 0.9.

Assays:
[1] = read-out: Interleukin-1 alpha (IL1a), IL1A (gene 3552); experiment: BSK_KF3CT_IL1a: BioMAP Diversity Plus: KF3CT Assay for Interleukin-1 alpha (IL1a) Biomarker Activity (AID 2283070); details: primary human keratinocytes with fibroblasts; actives raise or lower the signal
Method in brief: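 IL-1a was detected by ELISA 24 h after chemical treatment of a co-culture of human skin keratinocytes and foreskin fibroblasts. Gain or loss of signal was fitted against the DMSO baseline.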

[2] = read-out: Transforming growth factor beta 1 (TGFb1), TGFB1 (gene 7040); experiment: BSK_KF3CT_TGFb1: BioMAP Diversity Plus: KF3CT Assay for Transforming growth factor beta 1 (TGFb1) Biomarker Activity (AID 2283072); details: primary human keratinocytes with fibroblasts; actives raise or lower the signal
Method in brief: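 TGF-b1 ELISA on a 24 h dosed co-culture of human keratinocytes and foreskin fibroblasts; cytotoxicity tracked in parallel cultures by SRB staining.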

[3] = read-out: C-C motif chemokine 2 (Homo sapiens) (UniProt P13500); experiment: BSK_KF3CT_MCP1: BioMAP Diversity Plus: KF3CT Assay for Monocyte Chemoattractant Protein 1 (MCP1/CCL2) Biomarker Activity (AID 2283073); details: primary human keratinocytes with fibroblasts; actives raise or lower the signal
Method in brief: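 ELISA readout of MCP-1 after 24 h chemical dosing of a human skin primary co-culture of keratinocytes and foreskin fibroblasts. Activity was fitted in both directions against DMSO.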

[4] = read-out: Matrix Metallopeptidase 9 (MMP9), MMP9 (gene 4318); experiment: BSK_KF3CT_MMP9: BioMAP Diversity Plus: KF3CT Assay for Matrix Metallopeptidase 9 (MMP9) Biomarker Activity (AID 2283074); details: primary human keratinocytes with fibroblasts; actives raise or lower the signal;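 on AC50: MMP9 protein level quantified by ELISA in the co-culture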
Method in brief: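 MMP-9 quantified by ELISA after 24 h chemical treatment of primary human skin keratinocyte/fibroblast co-cultures; gain or loss fitted against DMSO, with parallel SRB staining (0.1% SRB, 560 nm) for overt cytotoxicity.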

[5] = read-out: urokinase plasminogen activator (uPA), PLAU (gene 5328); experiment: BSK_KF3CT_uPA: BioMAP Diversity Plus: KF3CT Assay for urokinase plasminogen activator (uPA) Biomarker Activity (AID 2283075); details: primary human keratinocytes with fibroblasts; actives raise or lower the signal
Method in brief: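 ELISA read-out of uPA 24 h after dosing human skin keratinocytes co-cultured with foreskin fibroblasts. Signal change fitted both ways relative to DMSO; sulforhodamine B on parallel cultures marks overt cytotoxicity.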

CD40, CD40 (gene 958) = experiment: BSK_LPS_CD40: BioMAP Diversity Plus: LPS Assay for CD40 Biomarker Activity (AID 2283076); details: primary human HUVEC with PBMC; actives raise or lower the signal
Method in brief: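 Cells were dosed, incubated 24 h, then assayed for CD40 by ELISA. Gain or loss of signal was analysed relative to DMSO controls. The culture paired human umbilical vein endothelium with peripheral blood mononuclear cells.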

[6] = read-out: E-selectin (Homo sapiens) (UniProt P16581); experiment: BSK_LPS_Eselectin: BioMAP Diversity Plus: LPS Assay for Eselectin Biomarker Activity (AID 2283077); details: primary human HUVEC with PBMC; actives raise or lower the signal
Method in brief: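 Primary human vascular co-culture (endothelium plus PBMC) was dosed with chemical, then E-selectin quantified by ELISA at 24 h. Endpoint values derive from bidirectional curve fitting relative to DMSO.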

[7] = read-out: Interleukin-8 (IL8), CXCL8 (gene 3576); experiment: BSK_LPS_IL8: BioMAP Diversity Plus: LPS Assay for Interleukin-8 (IL8) Biomarker Activity (AID 2283078); details: primary human HUVEC with PBMC; actives raise or lower the signal
Method in brief: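 Readout is IL-8 by ELISA, taken 24 h after compounds were added to LPS-stimulated endothelial/PBMC co-cultures. Both increases and decreases relative to DMSO control were scored through bidirectional fitting.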

[8] = BSK_LPS_SRB: Viability Assessment in the BioMAP Diversity Plus: LPS Assay (AID 2283079); details: primary human HUVEC with PBMC;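 further: total protein by sulforhodamine B absorbance as a cytotoxicity measure; measured one day after compound addition; fitted in both directions against DMSO so loss or gain of signal counts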
Method in brief: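 Readout is SRB absorbance at 560 nm (0.1% stain, TCA-fixed parallel cultures) as a total-protein cytotoxicity measure. Cells: primary human umbilical vein endothelium plus peripheral blood mononuclear cells, 24 h after chemical exposure; DMSO served as baseline.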

Chain of E-selectin (Homo sapiens) (P16581 whole entry, looked up): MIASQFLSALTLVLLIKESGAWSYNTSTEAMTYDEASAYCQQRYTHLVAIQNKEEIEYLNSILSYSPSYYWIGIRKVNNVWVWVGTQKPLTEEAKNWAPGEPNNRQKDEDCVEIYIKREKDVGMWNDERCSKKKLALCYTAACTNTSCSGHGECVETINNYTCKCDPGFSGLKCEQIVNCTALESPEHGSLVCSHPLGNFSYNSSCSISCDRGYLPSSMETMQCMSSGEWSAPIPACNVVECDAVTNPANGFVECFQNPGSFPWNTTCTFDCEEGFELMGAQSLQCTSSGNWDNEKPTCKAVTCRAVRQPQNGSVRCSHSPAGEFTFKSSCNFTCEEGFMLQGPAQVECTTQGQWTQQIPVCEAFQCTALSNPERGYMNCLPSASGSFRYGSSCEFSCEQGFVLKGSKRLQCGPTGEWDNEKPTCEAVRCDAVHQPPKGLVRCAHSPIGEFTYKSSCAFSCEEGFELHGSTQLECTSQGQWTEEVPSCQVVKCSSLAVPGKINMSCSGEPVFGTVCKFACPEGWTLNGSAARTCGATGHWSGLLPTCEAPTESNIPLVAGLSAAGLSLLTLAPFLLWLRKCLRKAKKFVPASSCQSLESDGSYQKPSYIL

CCCCC(CC)COC(=O)CCCCC(=O)OCc1ccccc1 (stereo not drawn)
outcome [1]: inactive
outcome [2]: inactive
outcome [3]: inactive
outcome [4]: inactive
outcome [5]: inactive
outcome (CD40, CD40 (gene 958)): inactive
outcome [6]: inactive
outcome [7]: inactive
outcome [8]: inactive

Cc1cc(C)c(O)c(C)c1
outcome [1]: inactive
outcome [2]: inactive
outcome [3]: inactive
outcome [4]: inactive
outcome [5]: inactive
outcome [6]: inactive
outcome [7]: inactive
outcome [8]: inactive

CCCOc1sc(C(=O)N2CCC(c3cc(CN)ccc3F)CC2)c(C)c1Br
AC50 [1]: 10.6 µM (active)
AC50 [2]: 8.97 µM (active)
AC50 [3]: 9.27 µM (active)
AC50 [4]: 5.74 µM (active)
AC50 [5]: 10.2 µM (active)
AC50 [6]: 11.1 µM (active)
AC50 [7]: 13.6 µM (active)
AC50 [8]: 5.93 µM (active)

CCCCCCCCOC(=O)CCCCCCCCC(=O)OCCCCCCCC
outcome [1]: inactive
outcome [2]: inactive
outcome [3]: inactive
outcome [4]: inactive
outcome [5]: inactive
outcome [6]: inactive
outcome [7]: inactive
outcome [8]: inactive

CCc1ccc(CCOc2ccc(CC3SC(=O)NC3=O)cc2)nc1 (stereo not drawn)
outcome [1]: inactive
outcome [2]: inactive
outcome [3]: inactive
outcome [4]: inactive
outcome [5]: inactive
outcome [6]: inactive
outcome [7]: inactive
outcome [8]: inactive

CC#C[C@]1(O)CC[C@H]2[C@@H]3CCC4=CC(=O)CCC4=C3[C@@H](c3ccc(N(C)C)cc3)C[C@@]21C
outcome [1]: inactive
outcome [2]: inactive
AC50 [3]: 34.2 µM (active)
AC50 [4]: 24.1 µM (active)
outcome [5]: inactive
AC50 [6]: 30.5 µM (active)
AC50 [7]: 32.6 µM (active)
AC50 [8]: 27.9 µM (active)

C#C[C@]1(O)CC[C@H]2[C@@H]3CCC4=CC(=O)CC[C@@H]4[C@H]3CC[C@@]21C
outcome [1]: inactive
outcome [2]: inactive
outcome [3]: inactive
outcome [4]: inactive
outcome [5]: inactive
outcome (CD40, CD40 (gene 958)): inactive
AC50 [6]: 6.29 µM (active)
AC50 [7]: 4.87 µM (active)
AC50 [8]: 5.96 µM (active)

CC[C@H](C)[C@@H](C(=O)O)n1sc2ccccc2c1=O
outcome [1]: inactive
outcome [2]: inactive
outcome [3]: inactive
outcome [4]: inactive
outcome [5]: inactive
outcome [6]: inactive
outcome [7]: inactive
outcome [8]: inactive

FC(F)(I)C(F)(F)C(F)(F)C(F)(F)C(F)(F)C(F)(F)I
AC50 [1]: 7.77 µM (active) [middle of 5 runs]
AC50 [3]: 6.01 µM (active) [middle of 5 runs]
AC50 [4]: 8.17 µM (active) [middle of 5 runs]
AC50 [5]: 11.7 µM (active) [middle of 5 runs]

N#C[C@@H]1CC(F)(F)CN1C(=O)CNC1CC2CCC(C1)N2c1ncccn1 (stereo partly drawn)
outcome [1]: inactive
outcome [2]: inactive
outcome [3]: inactive
outcome [4]: inactive
outcome [5]: inactive
outcome [6]: inactive
outcome [7]: inactive
outcome [8]: inactive

CCCCCCCCCCCCc1ccccc1S(=O)(=O)O
AC50 [1]: 29.9 µM (active)
AC50 [2]: 12.4 µM (active)
AC50 [3]: 24.3 µM (active)
AC50 [4]: 12 µM (active)
AC50 [5]: 28 µM (active)
outcome [6]: inactive
outcome [7]: inactive
outcome [8]: inactive

ClC1=C(Cl)C(Cl)(Cl)C(Cl)=C1Cl
AC50 [1]: 7.98 µM (active)
AC50 [2]: 9.02 µM (active)
AC50 [3]: 9.19 µM (active)
AC50 [4]: 9.06 µM (active)
AC50 [5]: 10.7 µM (active)
AC50 [6]: 11.9 µM (active)
AC50 [7]: 13.9 µM (active)
AC50 [8]: 11.4 µM (active)

O=[N+]([O-])c1ccc(O)cc1
outcome [1]: inactive
outcome [2]: inactive
outcome [3]: inactive
outcome [4]: inactive
outcome [5]: inactive
outcome [6]: inactive
outcome [7]: inactive
outcome [8]: inactive

C[C@@H]1C[C@H]2[C@@H]3CCC4=CC(=O)C=C[C@]4(C)[C@@]3(F)[C@@H](O)C[C@]2(C)[C@@]1(O)C(=O)COP(=O)(O)O
outcome [1]: inactive
outcome [2]: inactive
outcome [3]: inactive
outcome [4]: inactive
outcome [5]: inactive
outcome (CD40, CD40 (gene 958)): inactive
outcome [6]: inactive
outcome [7]: inactive
outcome [8]: inactive

CC1=C(/C=C/C(C)=C/C=C/C(C)=C/C(=O)O)C(C)(C)CCC1
AC50 [1]: 33.6 µM (active)
AC50 [2]: 30.1 µM (active)
AC50 [3]: 32.4 µM (active)
AC50 [4]: 32.6 µM (active)
AC50 [5]: 31.2 µM (active)
AC50 [6]: 6.18 µM (active)
outcome [7]: inactive
outcome [8]: inactive

COCC(C)O (stereo not drawn)
outcome [1]: inactive
outcome [2]: inactive
outcome [3]: inactive
outcome [4]: inactive
outcome [5]: inactive
outcome [6]: inactive
outcome [7]: inactive
outcome [8]: inactive

CN1CCC[C@H]1c1cccnc1
outcome [1]: inactive
outcome [2]: inactive
outcome [3]: inactive
outcome [4]: inactive
outcome [5]: inactive
outcome [6]: inactive
outcome [7]: inactive
outcome [8]: inactive

COC(=O)CCCCC(=O)OC
outcome [1]: inactive
outcome [2]: inactive
outcome [3]: inactive
outcome [4]: inactive
outcome [5]: inactive
outcome [6]: inactive
outcome [7]: inactive
outcome [8]: inactive
